Results taken from the supplement of paper PMC10849652.
Targets with a hit are over-represented here; the source holds about 7,900 in all. About 0.6% of all pairs of compound and target were hits. Unmarked numbers belong to inactive results.

Legend:
Assay in all cases: log2 fold change, soluble protein after heating vs DMSO (PISA); higher = thermal stabilisation; K562 cells, 10 uM, 30 min; active = over 0.2 and 3.5 SD of the protein, either way, in both replicates (recomputed)
ZC3H8 = ZC3H8 (UniProt Q8N5P1)
How it was run: (§1)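 K562 cells at 2×10^6 cells/mL were treated with 10 μM compound for 30 min. Aliquots were heated for 3 min across 48°C-58°C, pooled, and extracted in PBS with 0.5% NP-40 at 4°C; soluble protein was the supernatant after 21,000xg for 90 min. Soluble protein was quantified by TMTpro 16plex LC-MS/MS with channel sums equalised, and reported as log2 fold change in thermal stability against DMSO controls, with values from duplicates.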

ZC3HC1 = ZC3HC1 (UniProt Q86WB0)
How it was run: as §1

ZCCHC9 = ZCCHC9 (UniProt Q8N567)
How it was run: as §1

ZDHHC17 = ZDHHC17 (UniProt Q8IUH5)
How it was run: as §1

ZDHHC20 = ZDHHC20 (UniProt Q5W0Z9)
How it was run: as §1

ZDHHC5 = ZDHHC5 (UniProt Q9C0B5)
How it was run: as §1

ZDHHC7 isoform 2 = ZDHHC7 isoform 2 (UniProt Q9NXF8)
How it was run: as §1

ZDHHC6 = ZDHHC6 (UniProt Q9H6R6)
How it was run: as §1

ZDHHC8 isoform 3 = ZDHHC8 isoform 3 (UniProt Q9ULC8)
How it was run: as §1

ZDHHC5, sequence (Q9C0B5 whole entry, looked up): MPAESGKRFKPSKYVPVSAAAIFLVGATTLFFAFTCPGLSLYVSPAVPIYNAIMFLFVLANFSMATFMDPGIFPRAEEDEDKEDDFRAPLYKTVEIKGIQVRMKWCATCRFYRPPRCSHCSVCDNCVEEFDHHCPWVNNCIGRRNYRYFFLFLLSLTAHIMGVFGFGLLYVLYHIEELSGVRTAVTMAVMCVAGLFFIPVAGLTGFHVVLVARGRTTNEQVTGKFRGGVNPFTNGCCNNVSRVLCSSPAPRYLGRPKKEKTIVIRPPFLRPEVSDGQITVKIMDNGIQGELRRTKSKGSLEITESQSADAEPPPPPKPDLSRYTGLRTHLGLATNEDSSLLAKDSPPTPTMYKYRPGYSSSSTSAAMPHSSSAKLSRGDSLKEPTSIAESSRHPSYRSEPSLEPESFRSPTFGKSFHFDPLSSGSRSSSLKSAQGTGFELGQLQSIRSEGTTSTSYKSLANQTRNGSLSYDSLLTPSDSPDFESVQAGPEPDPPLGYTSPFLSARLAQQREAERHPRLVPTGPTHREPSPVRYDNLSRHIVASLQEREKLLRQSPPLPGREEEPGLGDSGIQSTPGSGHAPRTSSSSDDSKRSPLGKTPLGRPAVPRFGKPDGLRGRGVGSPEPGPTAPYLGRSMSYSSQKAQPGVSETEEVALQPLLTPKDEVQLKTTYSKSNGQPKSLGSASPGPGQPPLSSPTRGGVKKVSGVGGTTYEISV
ZDHHC6, sequence (Q9H6R6 whole entry, looked up): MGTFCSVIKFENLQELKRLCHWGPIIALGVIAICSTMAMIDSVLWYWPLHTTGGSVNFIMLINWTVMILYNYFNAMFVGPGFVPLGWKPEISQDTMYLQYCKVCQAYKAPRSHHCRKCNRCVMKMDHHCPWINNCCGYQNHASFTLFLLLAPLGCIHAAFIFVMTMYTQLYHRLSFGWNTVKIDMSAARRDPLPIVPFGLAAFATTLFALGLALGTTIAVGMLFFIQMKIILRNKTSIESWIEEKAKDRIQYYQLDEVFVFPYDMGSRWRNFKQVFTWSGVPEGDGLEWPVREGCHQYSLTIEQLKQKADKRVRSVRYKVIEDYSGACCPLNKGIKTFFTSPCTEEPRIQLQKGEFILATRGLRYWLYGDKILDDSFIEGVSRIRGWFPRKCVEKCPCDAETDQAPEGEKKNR
ZCCHC9, sequence (Q8N567 whole entry, looked up): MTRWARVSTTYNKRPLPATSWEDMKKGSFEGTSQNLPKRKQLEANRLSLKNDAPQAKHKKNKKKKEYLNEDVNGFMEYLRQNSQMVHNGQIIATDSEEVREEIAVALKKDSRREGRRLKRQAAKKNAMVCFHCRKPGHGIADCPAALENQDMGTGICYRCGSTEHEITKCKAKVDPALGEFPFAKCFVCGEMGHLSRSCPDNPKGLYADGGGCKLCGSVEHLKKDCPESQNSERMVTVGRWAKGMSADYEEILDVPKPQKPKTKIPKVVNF
ZDHHC20, sequence (Q5W0Z9 whole entry, looked up): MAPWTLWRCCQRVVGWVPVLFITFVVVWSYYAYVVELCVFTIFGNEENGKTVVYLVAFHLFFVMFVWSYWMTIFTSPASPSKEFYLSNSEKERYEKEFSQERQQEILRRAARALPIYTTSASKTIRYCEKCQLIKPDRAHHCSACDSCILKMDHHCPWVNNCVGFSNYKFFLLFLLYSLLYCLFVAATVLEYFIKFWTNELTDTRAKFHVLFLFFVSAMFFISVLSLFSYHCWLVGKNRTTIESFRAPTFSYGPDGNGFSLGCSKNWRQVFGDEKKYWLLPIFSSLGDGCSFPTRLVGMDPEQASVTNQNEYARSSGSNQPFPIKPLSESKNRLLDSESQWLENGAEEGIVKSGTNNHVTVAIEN
ZDHHC7 isoform 2, sequence (Q9NXF8 whole entry, looked up, canonical isoform): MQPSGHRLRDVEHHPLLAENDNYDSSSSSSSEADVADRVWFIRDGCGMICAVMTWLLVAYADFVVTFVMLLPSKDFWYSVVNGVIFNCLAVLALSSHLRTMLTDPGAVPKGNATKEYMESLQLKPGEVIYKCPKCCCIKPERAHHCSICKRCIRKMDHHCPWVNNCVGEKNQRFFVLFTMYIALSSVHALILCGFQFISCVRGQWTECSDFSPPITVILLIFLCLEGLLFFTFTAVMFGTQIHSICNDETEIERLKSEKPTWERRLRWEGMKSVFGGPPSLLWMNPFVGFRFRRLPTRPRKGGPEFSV
ZDHHC8 isoform 3, sequence (Q9ULC8 whole entry, looked up, canonical isoform): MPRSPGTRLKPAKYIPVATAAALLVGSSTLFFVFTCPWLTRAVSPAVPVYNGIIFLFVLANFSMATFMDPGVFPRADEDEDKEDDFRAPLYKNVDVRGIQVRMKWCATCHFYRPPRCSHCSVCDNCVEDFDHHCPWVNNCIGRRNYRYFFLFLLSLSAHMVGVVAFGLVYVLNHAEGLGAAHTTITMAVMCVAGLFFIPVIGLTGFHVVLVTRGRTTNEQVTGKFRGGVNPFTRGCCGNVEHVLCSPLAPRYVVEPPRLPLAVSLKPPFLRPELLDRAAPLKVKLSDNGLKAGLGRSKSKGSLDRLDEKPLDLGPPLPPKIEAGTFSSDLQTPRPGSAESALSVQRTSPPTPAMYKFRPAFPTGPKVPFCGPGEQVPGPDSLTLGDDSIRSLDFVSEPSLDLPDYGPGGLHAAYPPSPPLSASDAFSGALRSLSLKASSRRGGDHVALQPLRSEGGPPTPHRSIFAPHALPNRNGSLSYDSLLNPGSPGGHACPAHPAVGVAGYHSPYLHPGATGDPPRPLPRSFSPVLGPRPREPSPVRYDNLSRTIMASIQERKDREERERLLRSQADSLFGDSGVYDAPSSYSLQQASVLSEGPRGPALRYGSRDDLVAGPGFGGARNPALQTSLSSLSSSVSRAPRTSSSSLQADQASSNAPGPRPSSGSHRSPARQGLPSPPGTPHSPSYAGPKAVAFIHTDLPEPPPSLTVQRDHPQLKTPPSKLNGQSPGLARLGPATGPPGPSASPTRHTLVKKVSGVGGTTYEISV
ZDHHC17, sequence (Q8IUH5 whole entry, looked up): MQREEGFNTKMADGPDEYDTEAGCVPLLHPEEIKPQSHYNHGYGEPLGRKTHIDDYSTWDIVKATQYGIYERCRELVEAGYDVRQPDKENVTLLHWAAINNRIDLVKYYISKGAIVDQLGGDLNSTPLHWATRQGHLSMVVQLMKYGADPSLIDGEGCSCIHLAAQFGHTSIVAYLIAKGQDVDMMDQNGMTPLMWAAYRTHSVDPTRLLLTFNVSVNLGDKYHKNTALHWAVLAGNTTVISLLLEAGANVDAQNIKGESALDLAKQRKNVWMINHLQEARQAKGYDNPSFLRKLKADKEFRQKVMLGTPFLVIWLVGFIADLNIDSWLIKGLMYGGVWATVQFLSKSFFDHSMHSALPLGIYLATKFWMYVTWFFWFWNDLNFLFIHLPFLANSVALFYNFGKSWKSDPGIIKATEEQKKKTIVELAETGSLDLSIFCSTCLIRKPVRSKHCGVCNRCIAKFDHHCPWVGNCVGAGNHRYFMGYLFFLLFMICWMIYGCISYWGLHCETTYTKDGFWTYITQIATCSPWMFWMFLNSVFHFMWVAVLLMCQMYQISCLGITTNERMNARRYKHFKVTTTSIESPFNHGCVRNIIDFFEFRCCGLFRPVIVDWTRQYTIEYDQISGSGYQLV
ZC3H8, sequence (Q8N5P1 whole entry, looked up): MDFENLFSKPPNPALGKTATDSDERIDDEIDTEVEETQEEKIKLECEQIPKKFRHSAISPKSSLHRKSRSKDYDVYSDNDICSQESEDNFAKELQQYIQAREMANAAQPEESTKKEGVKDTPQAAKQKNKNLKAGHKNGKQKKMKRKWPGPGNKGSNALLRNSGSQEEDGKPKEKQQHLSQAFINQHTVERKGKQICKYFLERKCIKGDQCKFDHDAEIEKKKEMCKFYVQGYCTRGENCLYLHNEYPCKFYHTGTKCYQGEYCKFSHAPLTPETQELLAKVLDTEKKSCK
ZC3HC1, sequence (Q86WB0 whole entry, looked up): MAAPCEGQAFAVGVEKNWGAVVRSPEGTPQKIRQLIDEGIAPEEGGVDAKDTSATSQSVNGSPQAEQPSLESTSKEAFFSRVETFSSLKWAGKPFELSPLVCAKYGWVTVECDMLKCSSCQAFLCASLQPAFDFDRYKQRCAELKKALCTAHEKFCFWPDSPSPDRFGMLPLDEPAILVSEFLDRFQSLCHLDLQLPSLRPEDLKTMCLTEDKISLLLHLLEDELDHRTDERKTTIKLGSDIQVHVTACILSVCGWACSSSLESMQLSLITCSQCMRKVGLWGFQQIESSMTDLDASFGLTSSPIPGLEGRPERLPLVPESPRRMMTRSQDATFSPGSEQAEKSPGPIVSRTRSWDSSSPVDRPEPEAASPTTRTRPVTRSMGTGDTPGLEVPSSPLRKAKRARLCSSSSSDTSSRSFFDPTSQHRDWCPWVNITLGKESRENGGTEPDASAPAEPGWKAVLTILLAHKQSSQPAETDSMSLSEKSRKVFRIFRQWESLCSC

SMILES	log2 fold change (ZC3H8)	log2 fold change (ZC3HC1)	log2 fold change (ZCCHC9)	log2 fold change (ZDHHC17)	log2 fold change (ZDHHC20)	log2 fold change (ZDHHC5)	log2 fold change (ZDHHC7 isoform 2)	log2 fold change (ZDHHC6)	log2 fold change (ZDHHC8 isoform 3)
Cn1cc(-c2ccc3nnc(C(F)(F)c4ccc5ncccc5c4)n3n2)cn1	-0.056	0.038	-0.081	-0.029	0.048	-0.009	0.091		
CC(C)(O)CC(=O)NCCn1ccc2ncnc(Nc3ccc(Oc4cccc(C(F)(F)F)c4)c(Cl)c3)c21	0.064	-0.179	0.166	0.062	-0.082	0.033	-0.026	-0.932 (active)	0.486 (active)
NC(=O)c1cnc(N[C@@H]2CCCC[C@@H]2N)nc1Nc1cccc(-n2nccn2)c1	0.08	-0.054	0.049	-0.003	-0.001	-0.01	-0.064		
O=C1NC(=O)C(c2cnc3ccccn23)=C1c1cn2c3c(cc(F)cc13)CN(C(=O)N1CCCCC1)CC2	0	-0.132	0.229	0.043	0.079	-0.014	-0.021	0.089	0.029
O=C1c2ccccc2-c2n[nH]c3cccc1c23	-0.001	-0.032	-0.009	-0.021	-0.044	-0.054	0.01		
Cc1cccc(CC(=O)N2CCc3c2ccc(-c2cn(C)c4ncnc(N)c24)c3F)n1	0.026	0.029	-0.048	-0.082	0.021	-0.067	-0.06	0.097	
COc1cc(C(=O)O)ccc1NC(=O)[C@@H]1N[C@@H](CC(C)(C)C)[C@](C#N)(c2ccc(Cl)cc2F)[C@H]1c1cccc(Cl)c1F [idasanutlin]	0.109	-0.012	0.139	-0.048	-0.014	-0.111	-0.013		
O=C1NC(=NCc2cccs2)S/C1=C\c1ccc2ncccc2c1	-0.062	0.077	-0.035	0.064	-0.125	0.091	0.161		
CC(=O)c1cnc2ccc(-c3cc(Cl)c(O)c(Cl)c3)nc2c1N[C@H]1CC[C@H](CN(C)C)CC1	0.006	-0.165	0.143	-0.007	0.026	-0.049	-0.017		
c1cc(OCCN2CCCCC2)cc(-c2n[nH]c3ccc(-c4nnc[nH]4)cc23)c1	-0.104	-0.046	-0.067	0.068	0.053	-0.076	-0.191	-0.005	
CO[C@H]1C[C@@H]2CC[C@@H](C)[C@@](O)(O2)C(=O)C(=O)N2CCCC[C@H]2C(=O)O[C@H]([C@H](C)C[C@@H]2CC[C@H](n3cnnn3)[C@H](OC)C2)CC(=O)[C@H](C)/C=C(\C)[C@@H](O)[C@@H](OC)C(=O)[C@H](C)C[C@H](C)/C=C/C=C/C=C/1C [zotarolimus]	0.029	0.052	-0.044	0.039	-0.15	-0.085	-0.245		
CC(C)C[C@@H](C=O)NC(=O)[C@H](CC(C)C)NC(=O)[C@H](CC(C)C)NC(=O)OCc1ccccc1	0.045	-0.101	0.305	-0.057	-0.153	-0.029	-0.069		
CNC(=O)c1ccccc1Nc1nc(Nc2ccc(N3CCOCC3)cc2OC)ncc1Cl	0.019	0.067	0.058	0.146	0	0.006	-0.016		
CN1CCC(CNc2ccc3ncc(-c4cccc(OC(F)(F)F)c4)n3n2)CC1	0.397 (active)	-0.402 (active)	0.181	0.065	0.035	0.31 (active)	-0.415 (active)	0.011	
CCCCN(Cc1ccc(C(=O)NO)cc1)C(=O)Nc1ccccc1 [Nexturastat A]	0.106	-0.106	0.311	-0.086	-0.149	-0.001	0.052	-0.06	-0.151
C/C(=N\NC(=O)c1cccc(S(=O)(=O)N2CCOCC2)c1)c1cc(Cl)ccc1O	-0.128	0.199	-0.224	-0.004	-0.048	0.003	0.057		
COc1cc2nc(-c3cc(F)ccc3O)nc(N[C@@H]3CNC[C@H]3C(C)(C)O)c2cc1OC	0.05	0.013	-0.006	0.029	-0.086	0.117	-0.012	0.018	
CCN(CC)Cc1ccc2cc(COC(=O)Nc3ccc(C(=O)NO)cc3)ccc2c1 [givinostat]	-0.106	0.031	0.038	0.113	-0.167	-0.001	0.011		
Cc1ccc(C(=O)N(CCCN)[C@@H](c2nc3cc(Cl)ccc3c(=O)n2Cc2ccccc2)C(C)C)cc1 [ispinesib]	-0.016	-0.027	-0.353	0.023	-0.076	-0.035	0.126		
CC[C@H](C)[C@H](NC(=O)[C@H]([C@@H](C)CC)N(C)C(C)=O)C(=O)N[C@H](C(=O)N[C@@H](CC(C)C)C(=O)[C@@]1(C)CO1)[C@@H](C)O [epoxomicin]	-0.107	0.1	-0.303	-0.044	-0.102	-0.083	0.124	-0.052	-0.037
NC(=O)c1ccc2nc(-c3ccc(Oc4ccc(Cl)cc4)cc3)[nH]c2c1	0.027	-0.034	0.025	-0.046	0.14	0.027	0.022		
CN1CC[C@H](c2c(O)cc(O)c3c(=O)cc(-c4ccccc4Cl)oc23)[C@H](O)C1 [alvocidib]	0.189	-0.318	0.321	-0.027	-0.016	-0.038	0.077		
Fc1ccc(Cl)cc1-c1nc(Nc2ccncc2)c2nccnc2n1	-0.275	0.128	-0.378	-0.006	0.152	-0.002	0.093	-0.083	0.028
Cc1ccc(Sc2cncc3sc(C(N)=O)cc23)cc1	-0.115	0.053	-0.109	0.038	0.014	-0.011	-0.138	0.034	
CC(C)(C)Cn1c(N)nc2ccc(-c3[nH]c(C(C)(C)C)nc3-c3ccc(F)cc3)nc21 [ralimetinib]	0.047	0.035	0.017	-0.099	-0.187	-0.001	-0.033		
Cn1cc(-c2ccc3c(c2)CCN3C(=O)Cc2cccc(C(F)(F)F)c2)c2c(N)ncnc21	-0.084	0.014	-0.074	0.018	-0.036	-0.02	-0.088		
C[C@@H]1COCCN1c1cc(C2(S(C)(=O)=O)CC2)nc(-c2cccc3[nH]ccc23)n1	-0.151	0.119	-0.381	0.005	0.131	-0.011	-0.037	0.067	0.284
C[C@@H](N)c1ccc(C(=O)Nc2ccnc3[nH]ccc23)cc1	0.218	-0.213	0.359	-0.03	0.051	0.006	-0.065		
CC(C)c1cnn2c(NCc3ccccc3)cc(NCCCCCCN)nc12	0.177	-0.151	0.004	-0.061	-0.229	0.007	-0.008		
